Glioma ERSR ind – inducers of ER stress response in human glioma cells | U87-MG GRP78 promoter luciferase reporter, 16 h | Potency, µM, for inactives: at the highest dose activation, hits mostly activators | 420,000 tested, 0.02% active | AID 602332; note: potency is the fitted concentration of half-maximal effect; series mostly up to about 76 µM; % of control where 0% means no effect; nearly all actives have a fitted effect of over 35% in size
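ERSR induction read as luciferase luminescence (Bright-Glo, 10 min at room temperature) in stably transfected human U87-MG glioma cells exposed to compounds for 16 h, using GRP78 as sensor.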
D3 ag – D3 dopamine receptor (human) agonism; D3R DiscoveRx beta-arrestin cells, luminescence, 90 min; max activation, %; 410,000 tested, 0.58% active; AID 652048; in the data active = max activation above about 30%; note: 0% is about no effect
Target sequence (P35462 whole entry, looked up): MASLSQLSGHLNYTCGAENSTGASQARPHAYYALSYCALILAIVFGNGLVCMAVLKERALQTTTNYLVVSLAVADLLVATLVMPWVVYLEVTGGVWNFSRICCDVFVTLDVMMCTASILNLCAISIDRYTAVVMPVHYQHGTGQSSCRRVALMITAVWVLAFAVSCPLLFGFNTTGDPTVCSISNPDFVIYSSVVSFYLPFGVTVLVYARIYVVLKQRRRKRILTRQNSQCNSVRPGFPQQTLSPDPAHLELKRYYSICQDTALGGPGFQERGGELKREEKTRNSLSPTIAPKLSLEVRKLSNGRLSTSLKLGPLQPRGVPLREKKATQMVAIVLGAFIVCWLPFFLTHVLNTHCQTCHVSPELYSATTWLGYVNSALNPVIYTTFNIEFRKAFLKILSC
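Cells at 1500/well, incubated overnight, then treated with pinned compounds (dopamine as control) for 90 min at 37 degrees C. DiscoveRx reagent added for 30 - 60 minutes at room temperature; luminescence read.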
DRD3 antagonist – blocks the human D3 dopamine receptor; P35462; D3R cells, DiscoveRx beta-arrestin luminescence, antagonist mode; stronger effect = lower value; max response, negative = inhibition, %; 360,000 tested, 2.5% active; in the data active = max response below about -50%; inconclusive = no clear call, values can overlap the other calls; note: % is set by controls: 0 for no effect and ±100 for the full control effect
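Cells expressing the human receptor were seeded at 1500 cells/well, incubated overnight at 37 degrees C in 5% CO2, then exposed to library compounds with dopamine controls for 90 minutes at 37 degrees C before luminescent detection.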
Nrf2 activator – Nrf2 pathway activation; AREc32 ARE-luciferase reporter (MCF7-derived line), luminescence, 24 h; Potency, µM (doses to about 46.1 µM), for inactives: at the top dose activation, actives largely listed as activators; 410,000 tested, 0.31% active; AID 624171; note: potency is the fitted concentration of half-maximal effect; % of control where 0% means no effect; nearly all actives have a fitted effect of over 65% in size
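Reporter line AREc32 (ARE-Fluc), seeded overnight in OPTI-MEM with 5% FBS; compound pin-transferred, 24 hr at 37 deg C, 5% CO2; luminescent read-out.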
Numbers without * were called inactive; ? = inconclusive; . = no result given; ! = not confirmed by another sample. Most compounds without a hit are left out; they make up all but 3% or so of the library. Unless noted, calls come from the whole dose curve; as a rule, active = well fitted curve in the direction sought with a large enough effect; inconclusive = small, poorly fitted or top-dose-only effect, or another doubt; inactive = no such curve, though single readings can be large; an effect the other way counts as inactive or inconclusive.

SMILES	Glioma ERSR ind	D3 ag	DRD3 antagonist	Nrf2 activator
Cc1ccccc1[C@H](NC1c2ccccc2C=Cc2ccccc21)P(=O)(c1ccccc1)c1ccccc1	.	-5	-56*	-1%
Cc1cnc(C)c(-c2cccc3c2OC(CNC(=O)/C=C/c2ccncc2)C3)n1 (configuration not stated)	-4%	.	.	.
Cc1cccc(C)c1N(CCCc1cccnc1)C(=O)C(C)N (configuration not stated)	.	4	.	.
COc1cccc(CC(=O)NCC2Cc3cc(Cl)cc(-c4ncccn4)c3O2)c1 (configuration not stated)	-8%	.	.	.
C=CCn1c(-c2cccc(Cl)c2)n[nH]c1=S	2%	5	-57*	0%
COc1ccc(NC(=O)c2cnn(-c3ccccc3)c2C)c(OC)c1	-4%	0	-61*	0%
Cc1ccnc2cc(Cl)cc(Cl)c12	1%	.	.	.
Cc1cc(/C=C2/C(=O)NN(c3ccccc3)C2=O)c(C)n1-c1ccc(O)cc1	-9%	-5	-3	0%
S=c1[nH]nc(-c2cc(-c3ccccc3)n[nH]2)n1/N=C/c1ccc(Cl)cc1	2%	-17	-55*	6%
O=C1CC[C@@H](CN(Cc2cccnc2)C2CCN(c3ccc(NC(=O)c4cnccn4)cc3)CC2)N1	1%	.	.	.
CCC(C)NC(=O)c1cc(C)no1 (configuration not stated)	-6%	-9	-64*	0%
S=c1[nH]nc(-c2ccco2)n1-c1cccc2ccccc12	-3%	1	-74*	0%
COc1ccc(S(=O)(=O)N2CCN(C3CC4CCC3C4)CC2)cc1 (configuration not stated)	0%	-19	-16	0%
Cc1ccc(C)c(NC(=O)c2nnn(CC(=O)Nc3cccc(C)c3C)c2N)c1	-4%	40*	.	0%
COc1ccc(C2/C=C\CN(C(=O)C3CCCCC3)C(Cc3ccccc3)C(=O)N2Cc2ccc(F)cc2)cc1 (configuration not stated)	-2%	.	.	.
CC(C)(C)C1CCC(OCC(O)CN2CCN(c3ccccc3)CC2)CC1 (configuration not stated)	-5%	59*	-20	0%
CCC(C)(C)OC(=O)N[C@@H](Cc1c[nH]c2ccccc12)C(=O)N[C@@H](CCSC)C(=O)N[C@@H](CC(=O)O)C(=O)N[C@@H](Cc1ccccc1)C(N)=O	-4%	10	.	.
CC(C)(C)NC(=O)C1CCN(c2nc3ccccc3nc2C(F)(F)F)CC1	-3%	3	.	0%
COc1ccc(CNc2nc(NCc3ccc(OC)c(OC)c3)n(C(=O)c3cccs3)n2)cc1OC	5%	45*	60	3%
Cc1ccc(S(=O)(=O)c2ncccc2[N+](=O)[O-])cc1	-6%	-7	-90*	0%
O=c1c(-c2cc(F)cc(F)c2)nc2cnc(N3CCNCC3)nc2n1Cc1ccc(F)cc1	-11%	.	.	.
CN(C)c1ccc(-c2csc(C(O)(c3ccccc3)C(F)(F)F)n2)cc1 (configuration not stated)	1%	-12	-94*	0%
CC(=O)Nc1ccccc1OCc1cc(=O)n2c3c(sc2n1)CCCC3	-5%	60*	.	-1%
CC(C)(C)c1cc[n+](C2=C([O-])c3ccccc3C(=O)/C2=N\S(=O)(=O)c2cccs2)cc1	-14%	-8	-28	-3%
CSc1ccc(CN2CCC(C)(Oc3ccc4ccccc4c3)C2)cc1 (configuration not stated)	-6%	-14	?	5%
SMILES	Glioma ERSR ind	D3 ag	DRD3 antagonist	Nrf2 activator
Cc1cc(Nc2ccccc2C(=O)O)ccc1Cl	1%	-18	.	.
Cc1ccc(S(=O)(=O)NC(=O)COc2cc(C)ccc2C(C)C)cc1	-5%	-7	-55*	-1%
O=C(c1ccc(F)cc1)C1CCN(Cc2ccccc2)CC1	-1%	-9	-86*	-1%
C#C[C@]1(O)CC[C@H]2[C@@H]3CCc4cc(OC)ccc4[C@H]3CC[C@@]21C	3%	30*!	79	0%
COc1ccc(F)cc1C(=O)C1CCCN(Cc2ccc(Oc3ncccn3)cc2)C1 (configuration not stated)	-1%	-12	-73*	-1%
CCN1CCN(CC(=O)c2c[nH]c3ccccc23)CC1	-1%	-5	-19	3%
Nc1nc(-c2ccc(F)cc2)cc(C(F)(F)F)n1	-5%	-2	-23	0%
CN(C)c1ccc(/C=C/c2cc[n+](C)c3ccc4ccccc4c23)cc1	-10%	.	.	.
COc1ccccc1C1CCN(Cc2cccc3ccccc23)CC1	-7%	-47	-10	0%
